# In the supplement of paper PMC11732987, “Enantioselective OTUD7B fragment discovery through chemoproteomics screening and high-throughput optimisation” (Communications Chemistry, 2025):
# A number with no mark means an inactive call.
# Key:
# Test in all cases: log2 ratio of Biotin-Ahx-Ub-VS probe labelling (fragment/DMSO); higher = less target engagement (more negative = stronger competition), active = hit call of the paper (q ≤ 0.05, log2 ratio ≤ -1)
# Details in all cases: compound concentration: 200 uM; treatment time: 3 h
# USP19 = molecular target: T1, USP19 (UniProt O94966)
# T1 sequence (whole entry): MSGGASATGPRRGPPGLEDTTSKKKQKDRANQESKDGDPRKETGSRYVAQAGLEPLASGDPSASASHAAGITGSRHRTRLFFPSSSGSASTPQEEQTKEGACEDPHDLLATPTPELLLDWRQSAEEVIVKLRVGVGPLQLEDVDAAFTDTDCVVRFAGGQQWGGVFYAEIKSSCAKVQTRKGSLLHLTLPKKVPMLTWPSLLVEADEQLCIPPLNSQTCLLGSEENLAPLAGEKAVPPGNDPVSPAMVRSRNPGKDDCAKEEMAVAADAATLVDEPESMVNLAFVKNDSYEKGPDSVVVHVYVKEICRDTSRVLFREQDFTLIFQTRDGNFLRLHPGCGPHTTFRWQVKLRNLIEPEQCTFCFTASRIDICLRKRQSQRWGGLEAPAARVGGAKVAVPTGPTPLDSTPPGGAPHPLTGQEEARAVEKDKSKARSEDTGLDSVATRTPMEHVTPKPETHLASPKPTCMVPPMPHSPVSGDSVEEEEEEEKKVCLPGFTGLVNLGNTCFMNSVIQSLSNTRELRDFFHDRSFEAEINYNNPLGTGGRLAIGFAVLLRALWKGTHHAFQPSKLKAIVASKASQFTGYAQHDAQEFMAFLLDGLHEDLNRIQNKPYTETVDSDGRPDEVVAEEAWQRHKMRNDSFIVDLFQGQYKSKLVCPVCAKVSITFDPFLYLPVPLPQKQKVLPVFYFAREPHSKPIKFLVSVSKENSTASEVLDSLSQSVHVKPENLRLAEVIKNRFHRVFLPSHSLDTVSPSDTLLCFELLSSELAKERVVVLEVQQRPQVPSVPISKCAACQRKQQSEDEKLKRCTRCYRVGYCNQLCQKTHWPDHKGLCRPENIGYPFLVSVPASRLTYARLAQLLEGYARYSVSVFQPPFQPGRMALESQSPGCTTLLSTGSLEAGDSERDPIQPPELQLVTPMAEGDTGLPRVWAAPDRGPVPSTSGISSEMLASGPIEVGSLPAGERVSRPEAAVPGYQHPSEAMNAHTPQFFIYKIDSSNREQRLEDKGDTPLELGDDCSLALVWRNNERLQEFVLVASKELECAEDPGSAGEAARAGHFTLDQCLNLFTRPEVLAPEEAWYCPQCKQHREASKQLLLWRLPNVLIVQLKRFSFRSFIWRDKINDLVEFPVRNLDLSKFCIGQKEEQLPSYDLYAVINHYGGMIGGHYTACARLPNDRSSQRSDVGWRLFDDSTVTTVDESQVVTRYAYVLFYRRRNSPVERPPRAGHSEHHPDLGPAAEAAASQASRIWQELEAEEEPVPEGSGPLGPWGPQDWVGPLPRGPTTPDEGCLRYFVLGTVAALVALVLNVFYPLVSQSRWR
# Procedure, shortened: (§1)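 Each value is an average log2 ratio of fragment to vehicle, tested by unpaired t-test. The underlying Spectronaut label-free quantities were global-median-normalised, and only proteins with ≥2 unique peptides were included. Triplicate HEK293T lysate samples (495 µg) were exposed to fragment at 200 µM or vehicle for 3 h, then to Biotin-Ahx-Ub-VS at 0.5 µM final for 1 h, before NeutrAvidin enrichment of labelled DUBs, LysC and trypsin digestion, and diaPASEF LC-MS/MS.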
# USP22 = molecular target: T2, USP22 (UniProt Q9UPT9)
# T2 sequence (whole entry): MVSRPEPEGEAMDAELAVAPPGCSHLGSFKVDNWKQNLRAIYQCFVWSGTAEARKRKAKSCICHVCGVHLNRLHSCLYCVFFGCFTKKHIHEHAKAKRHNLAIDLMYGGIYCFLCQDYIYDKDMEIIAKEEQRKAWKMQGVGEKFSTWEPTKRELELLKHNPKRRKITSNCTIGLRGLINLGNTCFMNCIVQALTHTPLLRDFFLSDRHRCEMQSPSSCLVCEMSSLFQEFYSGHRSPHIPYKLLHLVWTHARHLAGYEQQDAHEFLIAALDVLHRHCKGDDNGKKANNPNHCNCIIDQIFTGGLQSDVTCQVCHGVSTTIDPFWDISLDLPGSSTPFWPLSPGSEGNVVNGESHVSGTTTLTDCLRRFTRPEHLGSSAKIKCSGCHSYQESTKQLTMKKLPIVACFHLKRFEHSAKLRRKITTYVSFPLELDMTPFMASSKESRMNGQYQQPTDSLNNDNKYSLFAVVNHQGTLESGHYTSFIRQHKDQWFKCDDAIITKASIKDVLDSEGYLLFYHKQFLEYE
# Procedure, shortened: as §1
# USP24 = USP24 (UniProt Q9UPU5)
# Sequence of USP24 (Q9UPU5 whole entry): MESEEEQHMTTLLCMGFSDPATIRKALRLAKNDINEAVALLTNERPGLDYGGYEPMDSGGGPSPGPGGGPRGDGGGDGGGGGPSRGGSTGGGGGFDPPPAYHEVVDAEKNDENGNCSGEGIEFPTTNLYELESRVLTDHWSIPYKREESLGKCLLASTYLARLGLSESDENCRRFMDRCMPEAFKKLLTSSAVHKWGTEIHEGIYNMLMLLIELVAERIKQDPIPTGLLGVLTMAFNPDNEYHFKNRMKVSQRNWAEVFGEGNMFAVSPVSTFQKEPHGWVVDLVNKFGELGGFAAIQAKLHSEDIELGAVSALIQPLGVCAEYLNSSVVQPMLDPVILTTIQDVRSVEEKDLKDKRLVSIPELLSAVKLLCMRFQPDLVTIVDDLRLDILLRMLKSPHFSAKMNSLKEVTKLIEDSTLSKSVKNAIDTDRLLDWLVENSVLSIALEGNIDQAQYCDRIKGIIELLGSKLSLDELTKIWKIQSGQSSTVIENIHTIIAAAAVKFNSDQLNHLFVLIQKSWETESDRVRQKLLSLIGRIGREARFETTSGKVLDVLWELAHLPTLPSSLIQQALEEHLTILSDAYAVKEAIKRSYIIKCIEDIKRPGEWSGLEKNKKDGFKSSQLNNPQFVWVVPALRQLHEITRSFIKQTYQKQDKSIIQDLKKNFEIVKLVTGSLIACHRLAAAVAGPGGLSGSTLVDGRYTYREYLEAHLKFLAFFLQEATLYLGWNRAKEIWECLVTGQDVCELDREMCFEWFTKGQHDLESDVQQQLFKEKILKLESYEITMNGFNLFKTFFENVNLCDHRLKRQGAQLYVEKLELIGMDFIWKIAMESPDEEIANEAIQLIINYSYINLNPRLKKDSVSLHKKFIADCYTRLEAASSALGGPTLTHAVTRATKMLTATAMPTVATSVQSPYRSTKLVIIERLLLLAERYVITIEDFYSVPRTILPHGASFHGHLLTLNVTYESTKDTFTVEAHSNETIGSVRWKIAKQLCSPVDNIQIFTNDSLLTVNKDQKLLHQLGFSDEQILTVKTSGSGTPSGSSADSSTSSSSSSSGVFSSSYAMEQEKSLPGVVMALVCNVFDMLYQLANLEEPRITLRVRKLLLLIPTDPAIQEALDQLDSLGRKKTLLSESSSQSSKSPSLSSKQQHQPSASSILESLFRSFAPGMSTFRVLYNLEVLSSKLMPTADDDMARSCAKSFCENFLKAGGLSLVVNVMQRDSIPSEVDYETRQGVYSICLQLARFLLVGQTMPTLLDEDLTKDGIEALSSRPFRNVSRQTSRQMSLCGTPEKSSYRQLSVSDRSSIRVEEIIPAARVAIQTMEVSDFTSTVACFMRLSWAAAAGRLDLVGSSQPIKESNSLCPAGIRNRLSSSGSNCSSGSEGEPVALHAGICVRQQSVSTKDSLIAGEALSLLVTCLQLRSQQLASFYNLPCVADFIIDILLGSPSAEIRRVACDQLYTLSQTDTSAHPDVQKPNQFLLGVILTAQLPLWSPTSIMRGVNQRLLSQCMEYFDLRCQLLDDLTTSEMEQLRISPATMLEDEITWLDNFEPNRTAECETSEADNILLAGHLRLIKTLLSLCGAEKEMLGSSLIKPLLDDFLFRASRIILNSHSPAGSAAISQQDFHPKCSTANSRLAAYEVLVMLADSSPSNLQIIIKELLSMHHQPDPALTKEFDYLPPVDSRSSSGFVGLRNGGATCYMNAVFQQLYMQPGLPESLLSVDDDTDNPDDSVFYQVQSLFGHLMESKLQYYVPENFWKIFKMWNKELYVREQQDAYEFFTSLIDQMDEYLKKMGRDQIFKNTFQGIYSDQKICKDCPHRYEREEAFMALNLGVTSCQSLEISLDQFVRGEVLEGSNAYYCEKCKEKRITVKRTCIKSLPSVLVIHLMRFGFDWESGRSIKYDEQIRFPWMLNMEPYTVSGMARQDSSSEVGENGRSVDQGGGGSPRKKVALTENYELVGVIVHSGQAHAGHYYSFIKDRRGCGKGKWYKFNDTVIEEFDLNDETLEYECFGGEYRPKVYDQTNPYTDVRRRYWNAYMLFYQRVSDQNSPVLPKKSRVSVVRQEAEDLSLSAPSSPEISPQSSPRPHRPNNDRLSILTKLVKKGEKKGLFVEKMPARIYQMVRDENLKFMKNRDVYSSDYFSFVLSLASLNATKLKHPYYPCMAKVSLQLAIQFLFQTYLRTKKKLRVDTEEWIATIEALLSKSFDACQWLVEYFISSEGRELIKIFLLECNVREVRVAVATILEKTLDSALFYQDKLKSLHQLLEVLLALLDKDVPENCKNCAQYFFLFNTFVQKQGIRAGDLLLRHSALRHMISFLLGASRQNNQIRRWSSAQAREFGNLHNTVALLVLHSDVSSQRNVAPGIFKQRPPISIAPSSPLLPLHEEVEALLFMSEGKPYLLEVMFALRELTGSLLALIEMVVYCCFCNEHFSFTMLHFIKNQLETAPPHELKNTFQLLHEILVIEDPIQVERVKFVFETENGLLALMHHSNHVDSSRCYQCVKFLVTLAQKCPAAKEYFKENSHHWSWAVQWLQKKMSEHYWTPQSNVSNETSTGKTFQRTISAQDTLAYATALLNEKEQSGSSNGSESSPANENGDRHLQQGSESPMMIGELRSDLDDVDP
# Procedure, shortened: as §1
# USP25 = molecular target: T3, USP25 (UniProt Q9UHP3)
# T3 sequence (whole entry): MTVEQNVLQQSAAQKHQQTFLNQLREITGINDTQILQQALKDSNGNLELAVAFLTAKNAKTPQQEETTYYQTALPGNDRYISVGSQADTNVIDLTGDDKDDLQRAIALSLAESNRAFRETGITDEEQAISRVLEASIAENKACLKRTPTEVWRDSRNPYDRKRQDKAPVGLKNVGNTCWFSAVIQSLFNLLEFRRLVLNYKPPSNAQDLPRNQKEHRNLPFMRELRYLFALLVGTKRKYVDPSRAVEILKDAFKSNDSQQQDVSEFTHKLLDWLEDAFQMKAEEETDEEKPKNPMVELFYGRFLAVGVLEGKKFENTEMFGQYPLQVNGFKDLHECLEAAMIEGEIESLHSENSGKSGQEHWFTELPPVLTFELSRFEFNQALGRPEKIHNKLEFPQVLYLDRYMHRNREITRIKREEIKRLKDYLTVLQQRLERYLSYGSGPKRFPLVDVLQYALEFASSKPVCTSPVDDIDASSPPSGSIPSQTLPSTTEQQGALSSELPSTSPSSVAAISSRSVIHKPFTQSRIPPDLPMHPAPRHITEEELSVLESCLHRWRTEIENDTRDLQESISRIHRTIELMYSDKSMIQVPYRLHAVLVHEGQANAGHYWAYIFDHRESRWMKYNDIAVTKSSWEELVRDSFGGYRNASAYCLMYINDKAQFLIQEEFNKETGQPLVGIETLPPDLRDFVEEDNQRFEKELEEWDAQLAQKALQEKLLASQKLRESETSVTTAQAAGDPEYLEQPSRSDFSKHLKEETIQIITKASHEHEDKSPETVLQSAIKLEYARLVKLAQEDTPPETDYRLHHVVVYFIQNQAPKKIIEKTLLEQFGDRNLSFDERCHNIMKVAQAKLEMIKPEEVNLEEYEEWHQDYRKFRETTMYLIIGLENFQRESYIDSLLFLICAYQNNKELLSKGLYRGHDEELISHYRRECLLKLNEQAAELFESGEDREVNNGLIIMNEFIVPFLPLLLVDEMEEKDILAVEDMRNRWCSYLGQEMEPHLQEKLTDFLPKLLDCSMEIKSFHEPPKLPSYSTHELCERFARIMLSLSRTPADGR
# Procedure, shortened: as §1
# USP28 = molecular target: T4, USP28 (UniProt Q96RU2)
# T4 sequence (whole entry): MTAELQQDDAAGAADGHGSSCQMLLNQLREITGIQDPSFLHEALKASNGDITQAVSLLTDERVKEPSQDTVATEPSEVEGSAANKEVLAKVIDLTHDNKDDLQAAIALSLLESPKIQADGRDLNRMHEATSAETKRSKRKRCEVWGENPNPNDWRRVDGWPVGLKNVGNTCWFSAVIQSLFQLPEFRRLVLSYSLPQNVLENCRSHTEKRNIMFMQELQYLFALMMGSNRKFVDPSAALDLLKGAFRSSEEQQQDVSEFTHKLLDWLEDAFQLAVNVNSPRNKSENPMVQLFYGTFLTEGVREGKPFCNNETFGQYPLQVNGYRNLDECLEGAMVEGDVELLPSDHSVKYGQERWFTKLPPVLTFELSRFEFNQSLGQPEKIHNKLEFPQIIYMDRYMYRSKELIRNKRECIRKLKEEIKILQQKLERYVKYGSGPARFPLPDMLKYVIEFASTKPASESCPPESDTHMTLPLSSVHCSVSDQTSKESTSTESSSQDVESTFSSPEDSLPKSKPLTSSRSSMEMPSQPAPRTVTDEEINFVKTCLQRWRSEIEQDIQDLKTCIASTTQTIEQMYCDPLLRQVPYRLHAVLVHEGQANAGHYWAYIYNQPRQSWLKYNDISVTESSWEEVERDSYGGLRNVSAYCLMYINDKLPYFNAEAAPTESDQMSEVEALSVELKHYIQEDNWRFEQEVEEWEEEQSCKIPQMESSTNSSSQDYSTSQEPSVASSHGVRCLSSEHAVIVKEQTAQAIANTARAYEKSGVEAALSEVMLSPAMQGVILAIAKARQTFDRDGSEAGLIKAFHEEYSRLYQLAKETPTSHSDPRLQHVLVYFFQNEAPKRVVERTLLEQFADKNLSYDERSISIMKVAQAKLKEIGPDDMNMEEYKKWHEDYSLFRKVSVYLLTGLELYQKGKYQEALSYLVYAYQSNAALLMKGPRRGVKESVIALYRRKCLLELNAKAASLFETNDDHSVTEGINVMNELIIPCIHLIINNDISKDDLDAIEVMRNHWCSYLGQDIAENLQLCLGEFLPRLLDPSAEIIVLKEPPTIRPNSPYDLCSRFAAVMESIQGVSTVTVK
# Procedure, shortened: as §1
smiles,measurement,setting,value
Cc1ccccc1CN(C)C(=O)CCl,log2 ratio of Biotin-Ahx-Ub-VS probe labelling,USP19,-0.829
same,log2 ratio of Biotin-Ahx-Ub-VS probe labelling,USP22,-0.0794
same,log2 ratio of Biotin-Ahx-Ub-VS probe labelling,USP24,-1.38 (active)
same,log2 ratio of Biotin-Ahx-Ub-VS probe labelling,USP25,-1.03 (active)
same,log2 ratio of Biotin-Ahx-Ub-VS probe labelling,USP28,-1.35 (active)
